Bioassay records (PubChem)
HCV inh: qHTS Assay for Inhibitors of Hepatitis C Virus (HCV) | Potency, µM (top dose mostly 41.8 µM), most hits filed as inhibitors | 340,000 tested, 3.4% active | Huh7.5.1 HCVcc-Cre infection, luciferase reporter, 44 h | AID 651820, 2012
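Infectious HCVcc-Cre (~0.5 moi) was added to cells just after compound, with cells seeded 4 h earlier at 1,000 per well. Luciferase activity after 44 h culture reported infection; substrate was incubated 15 min at room temperature before reading.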
HCMV inh: qHTS Assay for inhibitors of the human cytomegalovirus (HCMV). 410,000 tested, 4.5% active. activity change, negative = inhibition, % at 57.5 µM. HFF cells, HCMV-luciferase reporter, 72 h; hits give low values; in the data active = activity change below about -60%; inconclusive = no clear call, values can overlap the other calls; inactive = above about -39%
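Cell-based, HFFs, 1000 cells/well, 16 h 37C; cpds in DMSO + HCMV-luc, MOI 1 PFU/cell; 72 h 37C; OneGlo luminescence after 5 min RT; norm. to buffer vs Salinomycin 10uM.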
Sm TGR block: qHTS Assay for the Inhibitors of Schistosoma Mansoni Peroxiredoxins | Schistosoma mansoni thioredoxin glutathione reductase (TGR), Q962Y6 | Potency, µM (highest dose often 114 µM), most hits filed as inhibitors | purified TGR, DTNB reduction, TNB absorbance 405 nm | 360,000 tested, 3% active | AID 485364, 2010; also: nearly all actives have a fitted effect of over 60% in size
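First, TGR (20 nM dispensed) and NADPH were mixed with compound. Second, a 15 min room-temperature incubation followed. Third, further NADPH and then DTNB were added to start the reaction. Finally, TNB absorbance was monitored kinetically.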
Pf growth 48h: Primary qHTS for delayed death inhibitors of the malarial parasite plastid, 48 hour incubation; P. falciparum luciferase growth in erythrocytes, 48 h; Potency, µM (highest dose often 28.7 µM), hits mostly inhibitors; 310,000 tested, 5.9% active; AID 504832, 2011
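Read-out is firefly luciferase luminescence from an integrated reporter in P. falciparum, so falling signal marks reduced parasite growth. Infected erythrocytes were at 2% hematocrit and 0.1% parasitemia (final) in Albumax-supplemented RPMI 1640.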
SARS PLP yeast: qHTS of Yeast-based Assay for SARS-CoV PLP; S. cerevisiae expressing SARS-CoV PLpro, growth rescue; Potency, µM (titrated, usually from 32.9 µM), hits mostly activators; 330,000 tested, 0.19% active; AID 485353, 2010; calls by dose curve; also: nearly all actives have a fitted effect of over 55% in size
Pf growth 96h: Primary qHTS for delayed death inhibitors of the malarial parasite plastid, 96 hour incubation; P. falciparum luciferase reporter growth, 96 h; Potency, µM (series often up to 28.7 µM), actives largely listed as inhibitors; 320,000 tested, 6.9% active; AID 504834, 2011
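P. falciparum expressing integrated firefly luciferase, in erythrocytes at 2% hematocrit, 0.05% parasitemia, incubated with compounds 96 h at 37 C, 5% CO2. Growth inhibition read as loss of luminescence; two-generation exposure targets delayed-death apicoplast inhibitors.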
Large screens that a line does not name were inactive. Hits are enriched below; roughly 15% of the tested compounds scored in any of these assays. Unless noted, calls follow the shape of the dose curve; as a rule, active = well fitted curve in the direction sought with a large enough effect; inconclusive = small, poorly fitted or top-dose-only effect, or another doubt; inactive = no such curve, though single readings can be large; an effect the other way counts as inactive or inconclusive.

Cc1c(OCC(=O)NCCCn2ccnc2)ccc2c3c(c(=O)oc12)CCC3	Pf growth 96h inconclusive
O=C(N/N=C/c1ccc(O)cc1)c1cccc(C(F)(F)F)c1	SARS PLP yeast inconclusive
CCOC(=O)c1cnc2c(C)cccc2c1NCc1ccco1	HCV inh 11.2µM, Pf growth 48h inconclusive, Pf growth 96h inconclusive
COc1cc(C2C(C#N)=C(N)OC3=C2C(=O)CCC3)ccc1OC(=O)N1CCOCC1 (configuration not stated)	none
CCN(CC)CCNC(=O)c1[nH]c2ccccc2c1Sc1ccc(Cl)cc1	none (no result: HCV inh, Pf growth 48h, SARS PLP yeast, Pf growth 96h)
N/C(=N\c1nc2ccccc2o1)NC(=O)c1ccc(Cl)cc1	none
Cc1ccc(-c2csc3ncnc(SCC(=O)Nc4nnc(C)s4)c23)cc1	none
CC(=O)c1cccc(NC(=O)c2nccnc2C(=O)O)c1	none
N#Cc1c2n(c3c(=S)nc[nH]c13)CCCCC2	HCMV inh -75
CCN(C(=O)COC(=O)c1cccnc1SC)c1c(N)n(Cc2ccccc2)c(=O)[nH]c1=O	none
CCOc1cc(NC(=O)c2ccco2)c(OCC)cc1NC(=O)c1cc(OC)c(OC)c(OC)c1	HCV inh inconclusive, Pf growth 48h inconclusive
Cc1[nH]c2ccccc2c1/C=N/NC(=O)C1CC1(c1ccccc1)c1ccccc1 (configuration not stated)	HCV inh inconclusive, Pf growth 48h inconclusive
CC1=C(C(=O)Nc2ccccc2C)C(c2ccc(C)o2)n2c(s/c(=C/c3ccccc3)c2=O)=N1 (configuration not stated)	HCV inh inconclusive, Pf growth 48h 2.9µM (no result: Pf growth 96h)
C=CCc1c(C)nc(-c2ccccc2)nc1Nc1ccccc1O	HCV inh inconclusive, Pf growth 48h 5.22µM, Pf growth 96h inconclusive
CC(C)n1cc(CN2CCCC(C(=O)Nc3cccc(-c4cc5ccccc5[nH]4)c3)C2)cn1 (configuration not stated)	HCV inh 11.2µM, Pf growth 48h inconclusive
COc1ccccc1NC(=O)COC(=O)c1c(C)nn(-c2ccccc2)c1C	HCV inh 14µM
Cc1cccc(NC(=O)c2cc[n+]([O-])cc2)c1C	none
C=CCOc1ccc(C2NC(=S)NC(c3ccccc3)=C2C(C)=O)cc1OC (configuration not stated)	none
O=C(Cn1ncc(N2CCCC2)c(Cl)c1=O)c1ccc(Cl)cc1	none
Nc1ncnc2c1ncn2[C@@H]1O[C@H](C(=O)NCc2ccc(OC(F)(F)F)cc2)[C@@H](O)[C@H]1O	none (no result: HCV inh, Sm TGR block, Pf growth 48h, SARS PLP yeast, Pf growth 96h)
Cc1cccc(C(=O)NC(=S)NNC(=O)c2ccccc2Cl)c1	HCV inh inconclusive, HCMV inh -66.9
CCn1c2ccc(F)cc2c2nnc(SCCN3CCCCC3)nc21	HCV inh 14µM, Pf growth 48h inconclusive, Pf growth 96h inconclusive
CCN(C[C@H]1N[C@@](CC)(C(=O)OC)[C@H]2C(=O)N(Cc3ccccc3)C(=O)[C@@H]12)C(=O)NC(C)C	HCV inh 6.3µM (no result: Sm TGR block, Pf growth 48h, Pf growth 96h)
Cc1ccc(C(=O)CCNc2ccccc2)o1	Sm TGR block 25µM (no result: SARS PLP yeast, Pf growth 96h)
Cc1cccc2cc(CN(Cc3cccnc3)C(=O)c3ccccc3F)c(Cl)nc12	Pf growth 48h inconclusive, Pf growth 96h inconclusive
S=C(NCc1ccccc1)Nc1cccc(Cl)c1	HCMV inh -84, Sm TGR block inconclusive
CCn1ncc([N+](=O)[O-])c1C(=O)Nc1ccc(C(=O)N2CCCCC2)cc1	none
Oc1ccc(C23CCCC2C2(CCCC2)c2ccc(O)cc2O3)c(O)c1 (configuration not stated)	HCV inh 10µM, HCMV inh inconclusive, Pf growth 48h inconclusive, Pf growth 96h inconclusive
CCOc1ccc(-n2cnc3scc(-c4ccc(OC)c(OC)c4)c3c2=O)cc1	HCV inh inconclusive, Pf growth 48h inconclusive, Pf growth 96h 2.6µM
CCn1c(C)nnc1SCC(=O)Nc1ccc(N2CCOCC2)cc1	none (no result: HCV inh)
Cn1cc(/C=C/c2cc[n+](C)cc2)c2cc(F)ccc21	HCV inh 0.56µM, Pf growth 48h 0.26µM, Pf growth 96h 0.13µM (no result: HCMV inh)
CCOC(=O)C1CCCN(C(=O)c2cc(Nc3ccc(OC)cc3OC)nc3ccccc23)C1 (configuration not stated)	HCV inh inconclusive, Pf growth 96h inconclusive (no result: Pf growth 48h)
Fc1ccc(NC(=S)Nc2cc(Cl)ccc2Cl)cc1	none (no result: Sm TGR block)
Cc1cc(Nc2cccc(Cl)c2)nc2ccc(NC(=O)Cc3ccc(Cl)cc3)cc12	HCMV inh -104 (no result: HCV inh, Pf growth 48h, SARS PLP yeast, Pf growth 96h)
COc1ccc2oc(-c3cccc(NC(=O)c4cc([N+](=O)[O-])ccc4N4CCOCC4)c3)nc2c1	none (no result: HCV inh, Pf growth 48h, SARS PLP yeast, Pf growth 96h)
Cc1ccccc1Nc1nnc(SCc2cc(=O)n3ccsc3n2)s1	Pf growth 48h 13.1µM, Pf growth 96h 16.5µM
COc1ccc(/C=C2/SC(=S)N(CCCC(=O)Nc3ccc(O)cc3)C2=O)cc1OC	HCV inh inconclusive, HCMV inh -73, Pf growth 96h 12µM
Cc1cc(=O)[nH]c2c(C)cc(S(=O)(=O)N3CCCCC3)cc12	Pf growth 96h 13µM
COc1ccc([C@@H]2[C@@H]3C(=O)N(C(C)(C)C)C(=O)[C@@H]3[C@]3(Cc4ccccc4)C(=O)N(c4ccccc4)C(=O)N23)cc1	Pf growth 48h inconclusive, Pf growth 96h inconclusive
O=C(CNC(=O)N1CC(=O)Nc2ccccc21)Nc1ccc(Cl)cc1Cl	none (no result: HCV inh, Sm TGR block, Pf growth 48h, SARS PLP yeast, Pf growth 96h)
CC1(C)Cc2ccccc2C(/C(=N\Nc2cccc(Cl)c2)C(N)=O)=N1	HCV inh inconclusive, HCMV inh -102, Pf growth 48h 5.9µM
COc1ccc(CNC(=O)C[C@H]2C[C@H](C(=O)N(C(C)C)C(C)C)[C@@]3(C)c4[nH]c5ccc(Cl)cc5c4CCN3C2=O)cc1OC	HCV inh 13µM (no result: Sm TGR block, Pf growth 48h, Pf growth 96h)
COc1ccc(CN(C)CC2CCCN(CCc3ccccc3C)C2)cc1O (configuration not stated)	HCV inh inconclusive, Pf growth 48h 5.9µM, Pf growth 96h inconclusive
O=C1CCCCCN1Cc1nnc(SCc2nc3ccccc3s2)n1-c1ccccn1	HCMV inh -107.5
CCOC(=O)C1CCN(C(=O)c2cc3cc(C)ccc3[nH]2)CC1	none
COc1ccc(N2CCN(C(=O)c3ccc(C)c(NC(=O)c4ccco4)c3)CC2)cc1	Sm TGR block 1.78µM
Cc1nnc2sc(-c3ccc(N(C)C)cc3)nn2c1=O	Pf growth 96h 10.4µM
